# The list is not random: actives were taken first. Their share in the collection is about 0.71%.
# hiPSC survival = hiPSC single-cell survival enhancement | hit rate 0.044% among 360,000 | survival enhancement, % at 20 µM | ATPlite luminescence; 100% = ROCK inhibitor wells, 0% = DMSO; in the data active means survival enhancement above about 18%;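 further: cells exposed to compounds for 16 hours before the ATP read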
# MIN6 prolif = MIN6 beta-cell proliferation induction | hit rate 0.29% among 330,000 | AID 2380 | proliferation, % at 10 µM | MIN6 cells proliferation, ATPlite luminescence, 48 h; cells starved in 0.2% serum; 100% = growth in 10% serum;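 active means compounds whose signal lies at least 3.5 SD above the mean of all wells on their plate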;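 further: 0% = DMSO-treated cells in low-serum medium and 100% = 10% serum control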
# TAG inh = triacylglycerol accumulation inhibition. H9c2 cells, Nile Red lipid (TAG) fluorescence; cells loaded with 200 µM oleic acid. inhibition, % at 12.5 µM. hit rate 0.66% among 230,000. AID 651582;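 active means pattern-corrected inhibition of lipid staining of at least 50% with the nuclear-stain viability signal not falling by more than 50%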;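 further: 0% = DMSO wells and 100% = triacsin C control wells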
# H9c2 TAG conf = confirmation of triacylglycerol accumulation inhibitors. shares compounds with TAG inh. H9c2 lipid accumulation, Nile Red fluorescence; cells loaded with 200 µM oleic acid. inhibition, % at 12.5 µM. hit rate 71% among 990. AID 651629;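 active means mean inhibition across replicates of 40% or more; inactive means mean inhibition below 40%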;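 further: plate controls were DMSO only wells for no effect and Triacsin C treated wells for full effect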
# Numbers without * were called inactive; · = no result shown.
SMILES,hiPSC survival,MIN6 prolif,TAG inh,H9c2 TAG conf
CCN1CCN(Cc2ccc(NC(=O)c3ccc(C)c(NC(=O)C(=O)c4c[nH]c5ccccc45)c3)cc2C(F)(F)F)CC1,-5,-7,77*,79*
Cn1cc(Cc2ccc(C(=O)NC34CC5CC(CC(C5)C3)C4)cn2)c2ccccc21,-1,·,1,·
O=C1[C@H]2[C@@H]3CCN1CCC[C@@H]2C=C[C@@H]3c1ccc(Br)cc1,-1,·,·,·
COC(=O)c1ccc(NC(=O)c2cc(-c3ccncc3)nc3ccccc23)cc1,-1,-3,16,·
CC(C)c1ccc(S(=O)(=O)N2CCN(C(=O)c3cc([N+](=O)[O-])ccc3N3CCOCC3)CC2)cc1,-1,0,27,·
Cc1nc2ccc(C(=O)NCCCn3ccnc3)cn2c1N(C)C(=O)CCc1ccccc1,0,·,9,·
O=C(Nc1ccccc1N1CCCCC1)c1ncoc1-c1ccc(F)cc1,-1,-2,55*,43*
CCc1nc2c(OCc3cc(Cl)cc(Cl)c3)cccn2c1N(C)C(=O)c1ccc(OC)cc1,5,·,2,·
COc1cc(OC)cc(-c2c(C#Cc3ccsc3)c3cc(-c4ccc5[nH]ccc5c4)ccc3n2C)c1,-3,-5,·,·
CC(C)NC(=O)CN1CCN(C(c2cc3ccccc3o2)c2nnnn2C(C)(C)C)CC1 (stereo unspecified),0,·,·,·
CCOC(=O)[C@]12CCC=C1N(Cc1ccco1)C(=O)[C@H](CC(=O)NCCC(C)C)C2,0,·,·,·
NC(=O)c1cccc(-c2ccnc3c2CC(C(=O)NCc2ccccc2)O3)c1 (stereo unspecified),0,·,50*,54*
CC(C)C[C@H]1CNC(=S)N1CC1CCCN1C[C@H](CC(C)C)N1C[C@H](CC(C)C)N(CC2CCCCCC2)C1=S (stereo partly specified),-4,·,62*,55*
COc1cc(C2C3=C(COC3=O)Oc3cc4c(cc32)OCO4)ccc1O (stereo unspecified),-2,·,55*,71*
CC=CCn1c(SCc2ccccc2)nc2c1c(=O)[nH]c(=O)n2C,2,·,-5,·
Cc1cc(NS(=O)(=O)c2ccc(NC(=O)CCN3C(=O)c4ccccc4C3=O)cc2)no1,0,1,·,·
C=CCc1c(C)nc(-c2ccccc2)nc1N/N=C/c1ccncc1,-1,-5,65*,28
C=CCCC(=O)N1C[C@H]2CON(C)[C@H]2C[C@H]1c1ccc(-n2ccnc2)cc1,0,·,·,·
Cc1ccc(C2C(C=Nc3c(C)n(C)n(-c4ccccc4)c3=O)=C(c3ccccc3)Oc3ccccc32)cc1 (stereo unspecified),0,0,69*,57*
CCOC(=O)[C@]12CCCC=C1N(Cc1ccco1)C(=O)[C@H](CC(=O)NCCc1ccccc1OC)C2,0,·,·,·
Cc1nn2c(N3CCN(C)CC3)c3c(nc2c1-c1ccccc1)CCCC3,-1,-4,58*,45*
COc1ccc(CN2C(=O)C(CC(=O)NCCc3ccccn3)CC(C(=O)N3CCCCCC3)=C2C)cc1 (stereo unspecified),2,·,·,·
CCCc1[nH]n(-c2ccc([N+](=O)[O-])cc2)c(=O)c1C=NCCc1c[nH]c2ccccc12,0,0,63*,65*
CNC(=S)NN=C(C)CCCC(C)=NNC(=S)NC,-2,·,71*,95*
NC(=O)c1cccc(-c2cnc(N)c(C(=O)c3cccnc3)n2)c1,0,·,-22,·
SMILES,hiPSC survival,MIN6 prolif,TAG inh,H9c2 TAG conf
CN(C)S(=O)(=O)n1cc(/C=C(\NC(=O)c2ccccc2F)C(=O)N2CCCCC2)c2ccccc21,0,·,75,·
Cc1ccc(C(=O)NCCN2CCC(n3c(=O)[nH]c4ccccc43)CC2)cc1C,-1,·,·,·
OCCC1CN(CCCc2ccccc2)CCN1CCc1ccccc1 (stereo unspecified),-1,-2,-4,·
CC(C)[C@@H]1O[C@H](CCc2ccccc2)CC2=C1C(=O)OC(C)(C)O2,0,·,·,·
CCCCC(=O)N(C)c1c(C)nc2ccc(C(=O)N(C)CCN(C)C)cn12,0,·,-3,·
C[C@@H]1CN([C@@H](C)CO)C(=O)c2cc(Br)cnc2O[C@H]1CN(C)C(=O)Cc1cccnc1,4,·,-10,·
CN(Cc1ccccc1)N=Nc1nc[nH]c1C(N)=O,0,·,·,·
CC(=O)Nc1ccc(C(=O)N2CCOCC2c2cc(C(=O)NCc3ccccc3)no2)cc1 (stereo unspecified),-1,·,9,·
O=C(Nc1ccccc1)c1nc[nH]c1C(=O)NCCCCNC(=O)c1[nH]cnc1C(=O)Nc1ccccc1,0,-5,21,·
O=C(NCC1CC1)c1onc(CSc2ccncc2)c1C(=O)NCC1CC1,0,-1,50*,32
CS(=O)(=O)c1ccc(C(=O)OCC(=O)NC23CC4CC(CC(C4)C2)C3)cc1[N+](=O)[O-],-1,-5,·,·
COc1cc(C(=O)N2CCN(c3cc(Cl)ccc3Cl)CC2)cc(OC)c1OC,-3,-5,54*,65*
Cc1cc(NC(=O)c2cc(-c3ccncc3)nc3c(C)cccc23)no1,2,-3,64*,66*
C[C@H](c1ccccc1)N1C[C@H](COCc2ccccc2)Oc2cc(N3CCC[C@H]3C(N)=O)ccc2S1(=O)=O,2,·,·,·
CC1(C(=O)Nc2cccc3cccnc23)CCN1Cc1ccccc1OC(F)F (stereo unspecified),5,·,-2,·
CCOC(=O)/C(=N\Nc1ccc(Cl)cc1)c1csc(Nc2ccccc2)n1,3,-3,75*,69*
CCCCNC(=O)C1(C)CCN1C(=O)c1cc(C)n(C(C)(C)C)n1 (stereo unspecified),-2,·,-7,·
Cc1nn2c(NCCN3CCOCC3)c3c(nc2c1-c1ccccc1)CCCC3,0,1,14,·
CC(=O)Nc1cc2cc(NS(=O)(=O)c3ccc(Cl)cc3)ccc2oc1=O,0,-2,58*,10
O=c1c2ccccc2c(C=Nc2ccc(Cl)cn2)c(O)n1-c1cc(Cl)ccc1N1CCOCC1,-4,-2,·,·
CCN(CC)C(=O)[C@H]1C[C@H](CC(=O)NCCCn2ccnc2)C(=O)N2CCc3c([nH]c4cc(CCC(=O)N(C)C)ccc34)[C@]12C,-2,·,53*,-10
Cc1cccc(N2CCN(C(=O)c3ccncc3)CC2)c1C,0,0,-8,·
O=C(N/N=C/c1ccc(F)cc1)c1sccc1OCc1ccc(F)cc1,12,-2,-7,·
CC(=O)c1ccc(OCC(=O)OCC(=O)c2ccc(S(=O)(=O)N3CCCCC3)cc2)cc1,4,·,-8,·
COC(=O)[C@]12CCCCC=C1N(Cc1cccc3ccccc13)C(=O)[C@H](CC(=O)NCCc1ccccc1OC)C2,0,·,·,·
CC(=O)OCC(=O)[C@@]12OC3(CCCC3)O[C@@H]1C[C@H]1[C@@H]3CCC4=CC(=O)C=C[C@]4(C)[C@@]3(F)[C@@H](O)C[C@@]12C,-2,-7,57*,64*

# Screening results (PubChem BioAssay)
